Results from ChEMBL document CHEMBL4513216, “Probing the Open Global Health Chemical Diversity Library for Multistage-Active Starting Points for Next-Generation Antimalarials” (ACS Infect Dis, 2020).
Out of some 69,000 compounds screened, about 8,600 (12%) showed an effect of 50% or more. For the sample, strong results were picked, then their nearest neighbours and some compounds at random.

Test system: Plasmodium berghei
Test: Screen against P. berghei liver stage (PbLuc), transformed with Luciferase, at 10uM
Type: functional, HepG2
Details: tested at 10 uM

Row | SMILES | INHIBITION
1 | COc1ccc(NC(C)C(=O)N2CCN(c3ccccc3)CC2)cn1 (stereo not drawn) | 21.6%
2 | COCCNC(=O)Cn1c(-c2ccc(F)cc2)nc(C)c(CCO)c1=O | -20.7%
3 | CC1c2ncc(Cn3cccn3)n2CCN1Cc1cccnc1 (stereo not drawn) | -9.26%
4 | COc1ccc(CNCC(C)Oc2ccccn2)cc1Br (stereo not drawn) | -33.2%
5 | CC(C)N1CCc2c(c(COc3cccnc3)nn2CC2CC2)C1 | 12.7%
6 | COC(=O)c1ccc(N2CCN(C(=O)c3cccnc3)C(C)C2)cc1 (stereo not drawn) | 81.1%
7 | CN1CCNC(Cc2ccc(-c3ccncc3)cc2)C1=O (stereo not drawn) | 22%
8 | COCC(=O)N1CCC2(CC1)CN(c1ccsc1)C(=O)CO2 | 64.9%
9 | O=C(c1ccsc1)N1CCc2onc(COc3ccccn3)c2C1 | 45.8%
10 | CN(Cc1ccc(F)cc1)C(=O)NCc1nnc2n1CCC2 | -21.8%
11 | COc1cccc(NC(=O)CN(C(C)C)C2CC2)c1 | 20%
12 | CCOc1ccc2[nH]c(=O)c(CN3CCC(O)CC3)cc2c1 | 20.2%
13 | O=C(c1ccc(Cl)cc1)N1CCC(N2CCOC2=O)CC1 | 41.6%
14 | Cc1ccc(CN2CCN(Cc3cc(C)n[nH]3)CC2CCO)cc1 (stereo not drawn) | -0.529%
15 | COc1cnc(C2(O)CCN(C(=O)c3ccccn3)CC2)c(OC)n1 | 57.5%
16 | CC(C)C(=O)Nc1ccc(Sc2nncn2C)c(Cl)c1 | 24.8%
17 | CCS(=O)(=O)N1CCN(C(=O)c2cnc3[nH]nc(C)c3c2)CC1 | -35.2%
18 | O=C(NCCCn1nc2ccccn2c1=O)NCC(C1CC1)C1CC1 | -20%
19 | Cc1nc(-c2ccc(CNS(=O)(=O)N(C)C)cc2)ccc1C(N)=O | -4.87%
20 | CSCc1cccc(S(=O)(=O)NCCO)c1 | 0.266%
21 | Cc1cccc(C)c1Nc1noc2c1CN(C(=O)c1c[nH]nc1C)CC2 | 18.34%
22 | CCn1cc(NC(=O)NC(CO)Cc2c[nH]c3ccccc23)cn1 (stereo not drawn) | 32.3%

Row | SMILES | INHIBITION
23 | CCc1nc2n(n1)CC(NCc1nc(Cc3ccccc3)no1)CC2 (stereo not drawn) | 19.6%
24 | Cc1nc(COC[C@@H]2CC[C@H]3[C@H](CCN3c3ncccn3)O2)cs1 | 46.6%
25 | Nc1ncccc1CN1CCCn2nc(CCC(=O)NC3CC3)cc2C1 | 46.1%
26 | O=C(Nc1ccc(Cl)cn1)c1cncc(C2CCNCC2)n1 | -10.4%
27 | Cn1cc(C2=CCN(CCCC(=O)Nc3ccc(C#N)cc3)CC2)cn1 | 50.4%
28 | CCc1ccc(C(=O)NCc2cccc(S(=O)(=O)NC)c2)o1 | -14%
29 | CS(=O)(=O)CCCSc1cccc(C#N)c1 | -9.08%
30 | CCc1ocnc1C(=O)N1CCCC1c1noc(C(C)C)n1 (stereo not drawn) | 11.7%
31 | Cc1ccc(N2CCCC(NCc3cccc4c3OCO4)C2)nn1 (stereo not drawn) | 16.8%
32 | COc1ccc(CN(Cc2cccnc2)CC2CCCO2)c(OC)c1 (stereo not drawn) | 22.2%
33 | Cc1nc(CSCCC(=O)NCc2ccncc2)cs1 | -4.94%
34 | Cc1ccc(CN(CCCn2ccnc2)Cc2ccccc2O)s1 | 54.4%
35 | O=C(N1CCCC1)N1Cc2nccn2CC(CN2CCCC2)C1 (stereo not drawn) | 42.6%
36 | O=C(c1cc(C2CC2)nc2onc(-c3ccccc3)c12)N1CC(O)C1 | 44.3%
37 | FC(F)(F)Cn1ccnc1CNCC1CCCN1c1cccnn1 (stereo not drawn) | -2.53%
38 | O=C(c1ccc(Cl)s1)N1CCCn2nc(CN3CC[C@H](F)C3)cc2C1 | 45%
39 | O=C(CN1CCCC1Cn1cncn1)Nc1ccc(Cl)cn1 (stereo not drawn) | 80%
40 | Fc1cccc(CN2CCN(Cc3cscn3)CC2)c1 | 36.7%
41 | O=C(CCNc1ncccn1)N1CCC(Nc2cccnn2)CC1 | 0.411%
42 | CCC(CNc1ncnc2oc(C)nc12)Cc1ccccc1 (stereo not drawn) | 59.5%
43 | COc1ccc(CN2CCCC3(CCN(c4ccsc4)C3=O)C2)cc1 (stereo not drawn) | 72.8%
44 | Cc1cnc2c(c1NCc1ccccn1)c(=O)n(C)c(=O)n2C | 8.31%

Row | SMILES | INHIBITION
45 | COc1ccccc1OC1(C(=O)O)CCN(c2nc(C)cnc2C)CC1 | 56.5%
46 | CCC(=O)Nc1cc(Br)cn(C)c1=O | 8.92%
47 | Cc1nc(NC2CCOCC2)cc(C2CCN2S(C)(=O)=O)n1 (stereo not drawn) | 30.6%
48 | Cc1cnn(CC2CCCN2c2ccc(C#N)cn2)c1 (stereo not drawn) | -16%
49 | CCS(=O)(=O)N(C)C1CCN(C(=O)c2ccc(C)c(C)c2)CC1 | 27.7%
50 | CNc1ncccc1CN1CCN(C)CC(C(N)=O)C1 (stereo not drawn) | 33.2%
51 | O=C1[C@H]2CN(C3CCOCC3)C[C@H]2CN1Cc1cccnc1 | 92%
52 | Cc1csc(C2CCCCN2C(=O)c2cc(Cl)c[nH]2)n1 (stereo not drawn) | -19.4%
53 | CC(C)CN(CC(F)(F)F)S(=O)(=O)c1cc(C(N)=O)n(C)c1 | -36.4%
54 | CC(Cn1cccn1)NC(=O)N(C)Cc1ccsc1 (stereo not drawn) | -1.04%
55 | O=C(c1sccc1Br)N(Cc1cccnc1)C1CC1 | 25.2%
56 | CNC(=O)CCc1cc(C2CCN(c3cnccn3)CC2)nc(C)n1 | 15.85%
57 | O=C1CC[C@H]2[C@H](CCN2C(=O)C2CCOC2)N1Cc1ccncc1 (stereo partly drawn) | 54.7%
58 | COc1ncnc2c1CCN(Cc1cccs1)CC2 | -0.804%
59 | CCOC(=O)[C@H]1[C@@H](O)C(=O)N(C)C12CCN(C(=O)c1ccccc1)CC2 | 58.5%
60 | CCCNc1ccc(C(=O)NCCc2cccc(OC)c2)cn1 | 25.3%
61 | CC(=O)N1N=C(c2ccccc2)OC1C(=O)NCC(=O)OC(C)(C)C (stereo not drawn) | 28.3%
62 | O=C(Nc1cccc(CNCc2cccs2)c1)C1CCCC1 | 36.9%
63 | Cc1noc(C)c1CCC(=O)N1CCCC(n2cccn2)C1 (stereo not drawn) | 37.4%
64 | Cc1nnc(C2CCN(C(=O)c3cnc4ccccc4n3)CC2)s1 | 31.2%
65 | COc1ccc(CCCC(=O)N2CCCC(n3cncn3)C2)cc1 (stereo not drawn) | 54.8%
66 | Cn1ccnc1C(=O)NC[C@H]1OC[C@@H]2CCN(S(C)(=O)=O)C[C@@H]21 | 52.1%

Row | SMILES | INHIBITION
67 | O=C(NCc1nnc2n1CCC2)N(Cc1ccc(F)cc1)C1CC1 | 50.4%
68 | Cc1nnc(NC(=O)CN2CCCC2c2noc(C(C)C)n2)s1 (stereo not drawn) | -36.1%
69 | Clc1ccc(CN(CCN2CCOCC2)Cc2cccnc2)c(Cl)c1 | -49.4%
70 | Cc1cc(-c2cnc(N3CCNC(=O)C3)nc2-c2cccnc2C)on1 | 39.2%
71 | CC(O)C1CCN(C(=O)CCOc2ccccc2F)CC1 (stereo not drawn) | -17.8%
72 | Cc1ccccc1CC(=O)NS(=O)(=O)c1cccc2cnccc12 | 40.6%
73 | O=S1(=O)CCC(S(=O)(=O)c2cccc(S(=O)(=O)N3CCCCCC3)c2)C1 (stereo not drawn) | 50.2%
74 | Cc1cc(N2CCN(CCO)CC2)nc(-c2ccncc2)n1 | 30%
75 | OC1(CN2CCCC2)COCCN(c2ncnc3[nH]cnc23)C1 (stereo not drawn) | 56.1%
76 | CCC(CO)N(Cc1ccsc1)Cc1cccc(O)c1 (stereo not drawn) | -60.8%
77 | Cc1nc(-c2cc(Cl)c3c(c2)CC(CN)O3)c[nH]1 (stereo not drawn) | 24.4%
78 | CC(C)C1CCCN1CCCc1nc(-c2cccs2)no1 (stereo not drawn) | -4.94%
79 | O=C(Cc1ccc2c(c1)OCO2)N1CCCN(c2ccccc2)CC1 | 11.8%
80 | COCCOc1nc(-c2ccccc2Cl)no1 | 14.9%
81 | c1ccc(OC[C@]23COC[C@H]2CN(c2ncccn2)C3)nc1 | 31.9%
82 | Cc1cccc(NC(=O)C(C)Nc2cccc(CN3CCOC3=O)c2)c1 (stereo not drawn) | -18.15%
83 | CC(C)n1[nH]c(=O)c2c1NC(=O)CC2c1ccc(C#N)cc1 (stereo not drawn) | -1.04%
84 | CO[C@@H]1CCN(Cc2cnn(C)c2)[C@@H]2CN(Cc3cccnc3)C[C@@H]21 | 5.96%
85 | CCC(CN1CCCC1)n1cncc1-c1cnn(-c2ccccc2)c1 (stereo not drawn) | 33.95%
86 | Cc1ccc(CN(C(=O)NCC2CCCO2)C2CC2)o1 (stereo not drawn) | -56.2%
87 | Cc1csc(C2CCCN(C(=O)c3cccc4c3OCO4)C2)n1 (stereo not drawn) | 27.6%
88 | NC(=O)c1cnn2c1NCC(CNCCc1cccs1)C2 (stereo not drawn) | 21.75%

Row | SMILES | INHIBITION
89 | CCC(O)CN(CC(=O)Nc1cc(C)no1)c1ccccc1 (stereo not drawn) | 16.8%
90 | CC(=O)NCCNC(=O)CN1CCCC1c1c(C)nn(C)c1C (stereo not drawn) | 60.2%
91 | Cc1cc(C(=O)N(CC(C)C)CC(O)c2ccc(F)cc2)[nH]n1 (stereo not drawn) | -36.4%
92 | COc1ccc(NC(C)C(=O)NCCc2cccs2)cc1F (stereo not drawn) | 38.5%
93 | OC1CCN(Cc2ccc(CNc3ccc(Cl)cn3)cc2)CC1 | 54.3%
94 | Cc1cccc(COC[C@@]23CCC[C@@H]2CN(S(=O)(=O)N(C)C)C3)n1 | 52.6%
95 | CCC1CN(CC(=O)Nc2cc(C)nn2C)CCO1 (stereo not drawn) | 23.4%
96 | O=C(NCCn1cccc1)C(c1ccccc1)N1CCCC1 (stereo not drawn) | 15.4%
97 | CCn1nc(C)c2nc(C(C)C)nc(NCC(C)C)c21 | 47.4%
98 | CN1CCN(CCOc2ccc(NC(=O)c3ccncc3)cc2)CC1 | 27%
99 | Cn1nnnc1SCC(=O)N1CCN(C(=O)C2CC2c2cccs2)CC1 (stereo not drawn) | -40.4%
100 | Cc1cccc(CN2CCC(c3nnc(-c4scnc4C)o3)CC2)c1 | 23.4%
101 | O=C(NCCCC(=O)N1CCN(CC2CC2)c2ccccc21)C1CC1 | 22.8%
102 | CCc1c(C)nc2cc(C3CCN(Cc4ccccc4F)C3)nn2c1O (stereo not drawn) | 85.9%
103 | Cc1n[nH]c(C2CN(C(=O)CCc3ccco3)CCO2)n1 (stereo not drawn) | -29.2%
104 | Cc1ccc(N2CC[C@H]3O[C@H](C(=O)NCc4ccco4)CC[C@H]32)nn1 | 31.1%
105 | O=C(c1cc(C2CC2)nc2onc(-c3ccccc3)c12)N1CCOCC1 | 51.7%
106 | Cc1cccc(OCCCNC(=O)NC(C)c2nncn2C)c1 (stereo not drawn) | 15.9%
107 | CN1C[C@@H]2CN(C(=O)NCc3cccc(F)c3)CCC[C@]2(C(=O)O)C1 | -10.5%
108 | O=C(NCCN1CCC(c2cccs2)CC1)c1ccccc1C(F)(F)F | 40.9%
